Source: PubChem
An excerpt weighted towards active compounds, which were near 4.8% of everything screened.
CSC inhib: cancer stem cell inhibition; cancer stem cell-like cells viability, luminescence; inhibition, % at 7.5 µM; 1.1% of 300,000 active; in the data active = inhibition above about 75%; inconclusive = no clear call, values can overlap the other calls; tested in HMLE shEcad cells
MPTP inh: blocks calcium-induced mitochondrial swelling | isolated mouse mitochondria, Ca2+ swelling absorbance, 30 min | inhibition, % at 10 µM | 1.4% of 360,000 active;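 active = inhibition of 50% or more, scaled per plate between neutral and stimulator controls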;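 also: 0% = DMSO wells given calcium and 100% = 1 mM EGTA wells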
Mdm2 MdmX PPI: inhibitors of human Mdm2/MdmX interaction; inhibition, % at 8 µM; O15151+Q00987; 3% of 330,000 active; SaOS-2 split-luciferase Mdm2/MdmX complementation, luminescence;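 active = inhibition of at least 50% at 8 µM in the primary screen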
Target sequence (O15151 whole entry, looked up): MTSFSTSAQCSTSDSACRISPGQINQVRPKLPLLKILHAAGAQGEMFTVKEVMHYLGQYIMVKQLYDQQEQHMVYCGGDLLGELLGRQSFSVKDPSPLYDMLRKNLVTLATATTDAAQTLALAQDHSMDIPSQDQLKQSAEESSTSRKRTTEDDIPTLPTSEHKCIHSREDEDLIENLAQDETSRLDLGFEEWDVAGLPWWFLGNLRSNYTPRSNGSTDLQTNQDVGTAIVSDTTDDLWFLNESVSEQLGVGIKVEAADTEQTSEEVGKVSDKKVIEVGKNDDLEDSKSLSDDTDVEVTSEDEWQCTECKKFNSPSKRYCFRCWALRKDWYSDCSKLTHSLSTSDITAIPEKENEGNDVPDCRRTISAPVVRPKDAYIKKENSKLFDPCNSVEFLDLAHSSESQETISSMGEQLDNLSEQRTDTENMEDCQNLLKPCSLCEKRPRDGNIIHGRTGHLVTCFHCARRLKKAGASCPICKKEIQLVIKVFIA
Target sequence (Q00987 whole entry, looked up): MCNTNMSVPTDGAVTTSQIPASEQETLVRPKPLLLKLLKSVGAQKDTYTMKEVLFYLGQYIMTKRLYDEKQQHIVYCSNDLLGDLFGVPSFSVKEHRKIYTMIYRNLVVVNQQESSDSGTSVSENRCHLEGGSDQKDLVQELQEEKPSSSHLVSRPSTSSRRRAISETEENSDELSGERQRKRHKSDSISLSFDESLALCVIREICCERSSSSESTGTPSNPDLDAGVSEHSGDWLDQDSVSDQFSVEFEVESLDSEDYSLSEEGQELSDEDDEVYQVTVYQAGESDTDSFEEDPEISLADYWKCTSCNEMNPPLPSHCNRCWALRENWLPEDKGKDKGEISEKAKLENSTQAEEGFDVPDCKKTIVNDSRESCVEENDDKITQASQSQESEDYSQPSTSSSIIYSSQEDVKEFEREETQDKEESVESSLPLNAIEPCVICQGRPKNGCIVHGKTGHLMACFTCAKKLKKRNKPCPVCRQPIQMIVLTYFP
Beta apoptosis: beta cell apoptosis inhibition. AID 435005. 0.8% of 300,000 active. protection from apoptosis, % (test concentration not listed). INS-1E cytokine-induced death, ATP luminescence, 48 h; percent of positive-control rescue, neutral wells zero;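 active = Every replicate reaches about 75%, or at least half do and their mean reaches it too, limit read from the data; inconclusive = At least half of replicates reach the limit but their mean does not; inactive = Under half of replicates reach the limit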;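 also: 0% = cytokine-treated negative control wells and 100% = positive control rescue; higher means more ATP so stronger rescue from cytokine killing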
Calb FLC: C. albicans growth modulation with fluconazole; C. albicans CaCi-2 (fluconazole-resistant clinical isolate) + fluconazole, Alamar Blue growth, 48 h; growth inhibition, % (test concentration not listed); 0.57% of 300,000 active;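 active = growth inhibition above about 58% in most replicates, limit read from the data, passing the limit was not always enough; inconclusive = exactly half the replicates above a set limit; inactive = most replicates below a set limit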;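 also: all wells also contain fluconazole at 8 µg/ml as a sub-toxic cotreatment; 0% = median of DMSO wells and 100% = median of geldanamycin control wells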
Mdm2-MdmX conf: confirmation of human Mdm2/MdmX interaction inhibitors. inhibition, % at 8 µM. AID 489028. 55% of 10,000 active. Mdm2-MdmX binding, luminescent assay. shares compounds with Mdm2 MdmX PPI; in the data active = inhibition above about 40%
Full FLuc ctr: full-length luciferase inhibition in Mdm2/MdmX counter-screen. inhibition, % at 8 µM. shares compounds with Mdm2 MdmX PPI. AID 504607. SaOS-2 full-length luciferase counterscreen, luminescence. 77% of 6,200 active;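 active = mean inhibition at 8 µM reaching about 37%, which flags the compound as non-specific, limit read from the data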;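 also: p53-null SaOS-2 cells with luciferase driven by a doxycycline-inducible promoter; compound on cells about two nights before reading with doxycycline added after day one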
The depositor's hits bear a star.

What do the screens show for `CCOc1ccccc1NC(=O)CCCc1nc2ccccc2c(=O)[nH]1`?
CSC inhib: 17.1; MPTP inh: -0.7; Mdm2 MdmX PPI: 64.9*; Beta apoptosis: 7.5; Calb FLC: -13.6; Mdm2-MdmX conf: 48.6*; Full FLuc ctr: 56.0*

How did COc1ccc(C2c3ccc4ccccc4c3Oc3ncn(CCN4CCOCC4)c(=N)c32)cc1 (stereo not drawn) do in these assays?
CSC inhib: 10.5; MPTP inh: -4.0; Mdm2 MdmX PPI: 74.6*; Calb FLC: 101.0*; Mdm2-MdmX conf: 54.9*; Full FLuc ctr: 52.7*

What do the screens show for `Cc1cc(C)n(-c2nc(NCC(C)O)c3c4c(sc3n2)COC(C)(C)C4)n1` (stereo not drawn)?
CSC inhib: 2.7; MPTP inh: 0.3; Mdm2 MdmX PPI: 8.3; Beta apoptosis: 13.4; Calb FLC: -9.3

How did O=C1COc2ccccc2C(c2nc3ccccc3[nH]2)N1Cc1ccccc1 (stereo not drawn) do in these assays?
MPTP inh: 0.6

Results for Clc1ccc(C2=C3CCCCn4c(-c5ccccc5)c[n+](c43)C2)cc1 ?
CSC inhib: 14.6; MPTP inh: 6.3; Mdm2 MdmX PPI: 37.9; Beta apoptosis: -2.4; Calb FLC: inconclusive

Results for C=CCOc1c(Br)cc(/C=N/NC(=O)Cc2ccc(C(F)(F)F)cc2[N+](=O)[O-])cc1OC ?
CSC inhib: -12.2; MPTP inh: 0.9; Mdm2 MdmX PPI: 56.7*; Beta apoptosis: 5.5; Calb FLC: 4.3; Mdm2-MdmX conf: 6.1

How did C=CCOc1ccc(C(=O)/C=C2/C(=O)Nc3ccccc32)cc1 do in these assays?
CSC inhib: 24.7; MPTP inh: 0.1; Mdm2 MdmX PPI: 52.1*; Beta apoptosis: 8.8; Calb FLC: 13.4; Mdm2-MdmX conf: 15.7

Results for O=C(Cc1n[nH]c(=O)c2ccccc12)OCC(=O)c1ccc(F)cc1 ?
CSC inhib: -9.0; MPTP inh: 1.0; Mdm2 MdmX PPI: 18.6; Beta apoptosis: -1.8; Calb FLC: -1.2

Results for COc1cccc(CNC(=O)CCC2CCCN(C(=O)c3cccnc3SC)C2)c1 (stereo not drawn) ?
CSC inhib: -2.8; MPTP inh: 0.6; Mdm2 MdmX PPI: 25.3; Beta apoptosis: -4.3; Calb FLC: -10.0

Results for COc1ccc(NC(=O)CSc2nc3c(sc4ccccc43)c(=O)n2CCCN2CCCC2)cc1 ?
CSC inhib: 8.3; MPTP inh: -0.9; Mdm2 MdmX PPI: 98.1*; Beta apoptosis: -2.6; Calb FLC: -22.3; Mdm2-MdmX conf: 70.3*; Full FLuc ctr: 23.1

Results for CCOC(=O)N1CCC(N(CCN(C)C)C(=S)Nc2cc(Cl)cc(Cl)c2)CC1 ?
CSC inhib: 20.5; MPTP inh: 1.3; Mdm2 MdmX PPI: 67.4*; Beta apoptosis: -12.2; Calb FLC: 5.0; Mdm2-MdmX conf: 42.1*; Full FLuc ctr: 49.6*

What do the screens show for `O=C(CSc1nnc(-c2ccccn2)o1)Nc1ccccc1F`?
CSC inhib: 1.9; MPTP inh: 2.0; Mdm2 MdmX PPI: -27.8; Beta apoptosis: -6.5; Calb FLC: 6.9

Results for CC(C)(C)c1nnc(NC(=O)CCS(=O)(=O)Cc2ccccc2)s1 ?
CSC inhib: -9.7; MPTP inh: -1.6; Mdm2 MdmX PPI: 23.5; Beta apoptosis: -16.8; Calb FLC: 70.1

What do the screens show for `COCCn1c(C)cc(C(=O)COC(=O)c2ccccc2Br)c1C`?
CSC inhib: -6.8; MPTP inh: 0.4; Mdm2 MdmX PPI: 79.8*; Beta apoptosis: 2.0; Calb FLC: 23.7; Mdm2-MdmX conf: 92.8*; Full FLuc ctr: 73.7*

How did N#Cc1c(Nc2ccccc2)sc(C(=O)c2ccccc2)c1N do in these assays?
CSC inhib: 12.9; MPTP inh: 2.8; Mdm2 MdmX PPI: 3.5; Beta apoptosis: 1.7; Calb FLC: 25.6

How did C=Cc1ccc(CC2(C)C(=O)Nc3ccc(-c4cccnc4)cc32)cc1 (stereo not drawn) do in these assays?
MPTP inh: 0.3

Results for CCCOc1ccc(N2C(=O)CC(SC(=N)N3N=C(c4ccccc4)CC3c3ccccc3)C2=O)cc1 (stereo not drawn) ?
CSC inhib: -9.3; MPTP inh: 2.1; Mdm2 MdmX PPI: 60.3*; Beta apoptosis: 28.9; Calb FLC: -0.5; Mdm2-MdmX conf: 39.6; Full FLuc ctr: 76.7*

How did COC(=O)c1sc2nc(C)cc(C)c2c1N do in these assays?
CSC inhib: -0.7; MPTP inh: 0.0; Mdm2 MdmX PPI: 14.3; Calb FLC: 15.6

What do the screens show for `C=CCNc1ncnc2c1ncn2C1OC(CO)C(O)C1O` (stereo not drawn)?
CSC inhib: 77.3*; MPTP inh: -2.3; Mdm2 MdmX PPI: 56.0*; Beta apoptosis: 0.5; Calb FLC: -5.9; Mdm2-MdmX conf: 21.9
